From ChEMBL document CHEMBL4513135, “CO-ADD screening of IQOG CSIS (Spain) compounds”
Measured potencies and affinities stand elsewhere.

System: Cryptococcus neoformans
Settings: Concentration 32 ug.mL-1; ASSAY_TEST Inhibition of Fungal Growth; detection method Resazurin; Absorption (OD600-OD570); plate type 384well; NBS; CORNING #3640

Which Inhibition does the source give for `N#CC1(Br)C(=NBr)Oc2ccc3ccccc3c2C1c1cccc([N+](=O)[O-])c1` (stereo not given) here?
Its Inhibition is -42.61%.

With `O=C(N/N=C/c1c[nH]c2ccccc12)c1ccco1` as the molecule, how does the Inhibition read?
The Inhibition was -1.51%.

Which Inhibition does the source give for `Cl.ClCCCC1CCNCC1` here?
Its Inhibition is -2.91%.

`COc1ccc(/C=C2/N=C(c3ccccc3)OC2=O)cc1OC` was tested. Which Inhibition did it give?
The Inhibition was -8.84%.

`Cn1ccnc1C1c2ccc3cccnc3c2Oc2nc3c(c(N)c21)CCCCC3` (stereo not given) was tested. Which Inhibition did it give?
Its Inhibition is -79.42%.

`Nc1c2c(nc3c1C(c1ccccc1)c1ccc4ccccc4c1O3)CCCC2` (stereo not given) was tested. Which Inhibition did it give?
The Inhibition was 5.07%.

For `O=C(Cc1c[nH]c2ccccc12)NNCCc1ccccc1`, which Inhibition is on record?
Its Inhibition is -0.59%.

With `Cn1ccnc1C1c2ccc3cccnc3c2Oc2nc3c(c(N)c21)CCC3` (stereo not given) as the molecule, how does the Inhibition read?
Its Inhibition is -104.91%.

Which Inhibition does the source give for `Cn1ccnc1C1C2=C(CC(C)(C)CC2=O)Oc2nc3c(c(N)c21)CCCC3` (stereo not given) here?
The Inhibition was -60.42%.

How did the Inhibition turn out when `CCOC(=O)c1c(C)nc(NCC2CCN(Cc3ccccc3)CC2)c(C#N)c1-c1ccccc1` was run?
The Inhibition was -54.17%.

Which Inhibition does the source give for `N#CC1=C(N)Oc2ccc3ccccc3c2C1` here?
Its Inhibition is -44.07%.

How did the Inhibition turn out when `Cl.N#Cc1cc(C#N)c(N2CCCC2)nc1Cl` was run?
Its Inhibition is -52.24%.

`COc1ccc(C2c3c(ccc4ccccc34)OC(=N)C2(Br)C#N)cc1OC` (stereo not given) was tested. Which Inhibition did it give?
Its Inhibition is -66.17%.

With `COc1ccc2c(c1)cc(CO)n2C` as the molecule, how does the Inhibition read?
The Inhibition was -5.23%.

Which Inhibition does the source give for `N#Cc1cc(C#N)c(N2CCC(Cc3ccccc3)CC2)nc1N` here?
Its Inhibition is -23.72%.

`NNC(=O)CCc1c[nH]c2ccccc12` was tested. Which Inhibition did it give?
The Inhibition was -3.69%.

How did the Inhibition turn out when `C#CCNc1nc(NCCCC2CCN(Cc3ccccc3)CC2)c(C#N)cc1C#N.Cl` was run?
The Inhibition was -40.38%.

With `O=Cc1cc2ccccc2nc1Cl` as the molecule, how does the Inhibition read?
The Inhibition was -7.31%.

For `Cn1cc(C=O)c2ccccc21`, which Inhibition is on record?
The Inhibition was -4.31%.

How did the Inhibition turn out when `C#CCNc1cccc(F)n1` was run?
Its Inhibition is -45.04%.

For `CC1CC(=O)Nc2c1c(Cl)nc1nc3c(c(N)c21)CCCC3` (stereo not given), which Inhibition is on record?
The Inhibition was -92.92%.

Which Inhibition does the source give for `COc1ccc(C2c3ccc4ccccc4c3OC(=NBr)C2(Br)C#N)cc1OC` (stereo not given) here?
Its Inhibition is -80.16%.

How did the Inhibition turn out when `N#C[C@]1(Br)C(=N)Oc2ccc3ccccc3c2[C@@H]1c1ccc([N+](=O)[O-])cc1` was run?
Its Inhibition is -3.1%.

`CCCC(C)NNC(=O)c1cc2ccccc2[nH]1` (stereo not given) was tested. Which Inhibition did it give?
Its Inhibition is -3.77%.

For `c1ccc(CNc2ncnc3c2cnn3-c2ccccc2)cc1`, which Inhibition is on record?
The Inhibition was -6.46%.

With `COc1ccc(C2C(C#N)=C(N)Oc3ccc4ccccc4c32)cc1` (stereo not given) as the molecule, how does the Inhibition read?
Its Inhibition is -30.57%.

For `O=C(NCc1ccccc1)c1cc2ccccc2[nH]1`, which Inhibition is on record?
The Inhibition was -6.86%.

How did the Inhibition turn out when `COc1cc(C2C(C#N)=C(N)Oc3ccc4ccccc4c32)ccc1O` (stereo not given) was run?
Its Inhibition is -49.89%.

`Nc1ccccc1C(=O)N/N=C/c1c[nH]c2ccccc12` was tested. Which Inhibition did it give?
The Inhibition was 0.1%.

`N#CC1(Br)C(=NBr)Oc2c(ccc3ccccc23)C1c1cccc([N+](=O)[O-])c1` (stereo not given) was tested. Which Inhibition did it give?
The Inhibition was -69.53%.

Which Inhibition does the source give for `N#C/C(=C\c1ccccc1Cl)C(=O)c1ccccc1` here?
The Inhibition was -6.26%.

With `CSC1=NC2(CC2c2ccccc2)C(=O)N1C` (stereo not given) as the molecule, how does the Inhibition read?
Its Inhibition is -5.95%.

`O=C(N/N=C/c1c[nH]c2ccccc12)c1cc2ccccc2[nH]1` was tested. Which Inhibition did it give?
Its Inhibition is -6.47%.

`CN1C/C(=C\Br)n2c1c(C#N)cc(C#N)c2=O` was tested. Which Inhibition did it give?
Its Inhibition is -48.49%.

Which Inhibition does the source give for `N#Cc1cc(C#N)c(NCCO)nc1N` here?
Its Inhibition is -17.78%.

For `Cn1c(C(=O)O)cc2cc(OCCCC3CCN(Cc4ccccc4)CC3)ccc21`, which Inhibition is on record?
Its Inhibition is -100.02%.

For `N#Cc1cc(C#N)c(NCCCC2CCN(Cc3ccccc3)CC2)nc1N`, which Inhibition is on record?
Its Inhibition is -57.65%.

For `C#CCNc1nc(OC)c(C#N)c(-c2ccccc2)c1C#N`, which Inhibition is on record?
Its Inhibition is -26.89%.

`O=C(N/N=C/Cc1ccccc1)c1cc2ccccc2[nH]1` was tested. Which Inhibition did it give?
Its Inhibition is -3.25%.

`COc1ccccc1C1C(C#N)=C(N)Oc2ccc3ccccc3c21` (stereo not given) was tested. Which Inhibition did it give?
The Inhibition was -18.76%.
